Test results taken from PubChem BioAssay (EPA / NIEHS).
Inconclusive results are not listed. The source made the active and inactive calls. The calls were made as follows: active = hit-call score of the fitted dose curve at least 0.9, where 1 is the maximum; inconclusive = response in the unintended direction; inactive = score below 0.9.

Test: IUF_NPC2-5_cytotoxicity_72hr: Cytotoxicity Assessment at 72 hours in the Leibniz Research Institute for Environmental Medicine (IUF) Neural Progenitor Cell Migration and Differentiation Assay for Cytotoxicity (NPC2-5) (AID 2284306);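 also: LDH release into supernatant measured by resorufin fluorescence marking membrane damage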
Protocol: IUF_NPC2-5 is a cell-based, multiplexed assay that uses hNPC, a human primary neural progenitor cells, with measurements taken at 72 or 120 hours after chemical dosing in a 96-well plate. Human neural progenitor cells (hNPC) are generated from human fetal brain cortex at gestational week (GW) 16-19. In the neural progenitor cell migration and differentiation assay (NPC2-5), hNPCs grown as spheres are plated on an extracellular matrix and migrate and differentiate out of the sphere core. The processes radial glia migration, neuronal and oligodendrocyte migration as well as neuronal differentiation, neuronal morphology and oligodendrocyte differentiation are studied using automated phase contrast imaging and automated fluorescence imaging in combination with high content image analysis. In parallel, the cell viability is assessed using an alamar blue viability assay and the cytotoxicity using a lactate dehydrogenase dependent membrane integrity assay.IUF_NPC2-5_cytotoxicity_72hr is one of 12 assay components measured from the IUF_NPC2-5 assay. It is designed to measure the cytotoxicity at 72 hr as assessed by membrane integrity related to the LDH dependent reduction of resazurin to resorufin in the supernatant of each well. The cytotoxicity is measured as fluorescence signal (relative fluorescence unit) in a multiplate reader. Data from the IUF_NPC2-5_cytotoxicity_72hr component was analyzed at the endpoint IUF_NPC2-5_cytotoxicity_72hr in the positive analysis fitting direction relative to the dynamic range and baseline of activity. Using a type of viability reporter, gain-of-signal activity can be used to understand cytotoxicity effects.
Culture protocol: After the cell expansion period the cells are cultured for up to four weeks in which they are passaged every week as described in 3.6. Between one to three days after passaging spheres at a size of 0.3 mm are picked for the test method. For the assessment of neural progenitor cell migration and differentiation, the spheres are plated on poly-D-lysine/laminin coated 96-well flat bottom plates in differentiation medium (N2) to initiate migration and differentiation. Thereby one 0.3 mm big sphere is plated in the middle of a well. The differentiation medium consists of DMEM and Ham's F12 at a ratio of 3 to 1 supplemented with 1% N2 and 1% penicillin and streptomycin. Within 5 days NPCs radially migrate out of the sphere core and differentiate into radial glia cells (nestin positive), neurons (TUBB3 positive), oligodendrocytes (O4 positive) and astrocytes (GFAP positive). Cultivation during the test method is performed at 37C and 5% CO2 at a ph of 7.2-7.6.Exposure: 0.3 mm big hNPC are plated in the already prepared test conditions. Exposure starts at day 0 of differentiation and is continued over five days of differentiation until the experiment is terminated. Cells are fed with fresh medium at day 3 of differentiation. Therefore, half of the test condition solution (e.g. solvent control or compound dilution) is replaced by freshly prepared test condition solution.Test Method: Migration distance and cytotoxicity is determined after 72 hours based on brightfield images of each well. The assay is terminated by the assessment of cell viability and cytotoxicity as well as cell fixation after 120 h. Immunocytochemistry is performed for Hoechst positive nuclei, TUBB3 positive neurons and O4 positive oligodendrocytes. On the ICC images, migration after 120 hours, neuronal and oligodendrocyte number, neuronal morphology and neuron/oligodendrocyte specific migration is assessed. immunocytochemical staining (ICC) generates an image for each sphere. The plates are scanned using an automated high content imaging device and all nuclei and their positions are determined automatically based on their intensity and size. Images are imported to the Omnisphero software to run the image analysis that measures the following endpoints. […]

SMILES	outcome	AC50
CC1(C)C(C=C(Cl)Cl)C1C(=O)O[C@H](C#N)c1cccc(Oc2ccccc2)c1 (stereo partly specified)	inactive	–
[CH3][Hg][Cl]	inactive	–
O=[As]O	inactive	–
CC1(C)C(C=C(Cl)c2ccc(Cl)cc2)C1C(=O)OC(C#N)c1ccc(F)c(Oc2ccccc2)c1 (stereo unspecified)	inactive	–
Brc1ccc(Oc2ccc(Br)cc2Br)c(Br)c1	inactive	–
CC1(C)[C@H](C(=O)O[C@H](C#N)c2cccc(Oc3ccccc3)c2)[C@@H]1C=C(Br)Br	–	3.53 µM (active)
CCOP(=O)(OCC)OC(Cl)C(Cl)(Cl)Cl (stereo unspecified)	inactive	–
O=C1N[C@@H]2C(=C[C@H](O)[C@@H](O)[C@H]2O)c2cc3c(c(O)c21)OCO3	inactive	–
Brc1ccc(Oc2cc(Br)c(Br)cc2Br)c(Br)c1	inactive	–
CC1(C)[C@H](C=C(Cl)Cl)[C@H]1C(=O)OCc1c(F)c(F)cc(F)c1F	inactive	–
CCOP(=S)(OCC)SCS(=O)C(C)(C)C (stereo unspecified)	inactive	–
CC1(C)C(C=C(Cl)Cl)[C@H]1C(=O)O[C@H](C#N)c1cccc(Oc2ccccc2)c1 (stereo partly specified)	inactive	–
CCOP(=O)(OCC)SCSCC	inactive	–
Cc1ccc(OP(=O)(Oc2ccc(C)cc2)Oc2ccc(C)cc2)cc1 (tested in a mixture with another compound)	inactive	–
Cn1nc(C(F)(F)F)c(CS(=O)(=O)C2=NOC(C)(C)C2)c1OC(F)F	inactive	–
CC(=O)[O-].CC(=O)[O-].O.O.O.[Pb+2]	inactive	–

SMILES	outcome	AC50
CC1(C)[C@@H](C=C(Cl)Cl)[C@@H]1C(=O)O[C@@H](C#N)c1ccc(F)c(Oc2ccccc2)c1	inactive	–
CNC(=N[N+](=O)[O-])NCC1CCOC1 (stereo unspecified)	inactive	–
CC(C)CC(C)c1sccc1NC(=O)c1cn(C)nc1C(F)(F)F (stereo unspecified)	inactive	–
CP(=O)(O)CCC(N)C(=O)O (stereo unspecified)	inactive	–
C/C(=C/C=C/[C@@H](C)C(=O)O)[C@H]1CN[C@H](C(=O)O)[C@H]1CC(=O)O	inactive	–
COP(=O)(OC)SCN1C(=O)c2ccccc2C1=O	inactive	–
C[n+]1ccc(-c2ccccc2)cc1	inactive	–
[O-][Cl+3]([O-])([O-])O	inactive	–
CCOP(=O)(OCC)SCSC(C)(C)C	inactive	–
CNC1(c2ccccc2Cl)CCCCC1=O (stereo unspecified)	inactive	–
C[n+]1ccc(-c2cc[n+](C)cc2)cc1	inactive	–
[Cd+2].[Cl-].[Cl-]	–	13.5 µM (active)
CCOP(=O)(Oc1cnc(C(C)(C)C)nc1)OC(C)C (stereo unspecified)	inactive	–
CC(=O)[O-].[Tl+]	inactive	–
CC(C)CCCCCCCOP(=O)(Oc1ccccc1)Oc1ccccc1	inactive	–
